# Laboratory results as given in PubChem BioAssay AID504652 (National Center for Advancing Translational Sciences (NCATS), 2011).
# Values joined by “and” are separate entries in the source; they are usually repeats but may differ in a detail not shown here. Identical values can stand only once. Among all 360,000 compounds or so, about 11,000 (3.1%) were called active. Cut-off read from the data, not from the text of the source: active = activity change below about -30%; inactive = the rest. The list comes from a sample in which actives are over-represented; it also holds similar structures and randomly drawn compounds.
# Molecular target: D(1A) dopamine receptor (Homo sapiens) (UniProt P21728)
# Test: Antagonist of Human D 1 Dopamine Receptor: qHTS
# Conditions: HEK293 TREx D1 cells, calcium flux, dopamine EC80; at 10 µM; active compounds read low
# How it was run: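 Using tetracycline-induced force-coupled D1 Hek293 cells and a calcium dye, signals were followed for 180 s after compound, then for 180 s after EC80 dopamine, to detect inhibitors.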
# % is set by controls: 0 for no effect and ±100 for the full control effect.
# Sequence of D(1A) dopamine receptor (Homo sapiens) (P21728 whole entry, looked up): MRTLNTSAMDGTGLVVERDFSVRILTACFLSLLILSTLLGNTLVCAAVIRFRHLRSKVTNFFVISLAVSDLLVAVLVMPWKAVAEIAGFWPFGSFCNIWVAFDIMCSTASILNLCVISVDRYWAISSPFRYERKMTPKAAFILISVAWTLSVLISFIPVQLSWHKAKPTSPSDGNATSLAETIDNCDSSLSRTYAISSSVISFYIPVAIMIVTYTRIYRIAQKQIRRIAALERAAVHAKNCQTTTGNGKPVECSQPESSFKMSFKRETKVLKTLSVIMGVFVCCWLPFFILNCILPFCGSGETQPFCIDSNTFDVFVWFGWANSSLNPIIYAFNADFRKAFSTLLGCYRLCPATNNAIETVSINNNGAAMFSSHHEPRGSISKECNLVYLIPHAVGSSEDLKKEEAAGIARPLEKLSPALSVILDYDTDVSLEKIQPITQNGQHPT
row,Compound,"activity change, negative = inhibition"
1,Cc1ccc2nc(N(CCN(C)C)C(=O)C3=COCCO3)sc2c1,-34.5% (active)
2,COc1ccc(NC(=O)CCCN2C(=O)CCn3nc(-c4cn(C)c5ccccc45)cc32)cc1OC,16% (inactive)
3,CCN(CC)S(=O)(=O)c1ccc2c(c1)N(CC(=O)NCC(C)c1ccccc1)C(=O)CO2 (stereo not drawn),6.95% (inactive)
4,Cc1ccc(-c2cn3c(n2)sc2cc(C(=O)NCCCc4ccccc4)ccc23)cc1,7% (inactive)
5,O=C(NCCc1c[nH]c2ccc(Cl)cc12)c1ccc([N+](=O)[O-])cc1,-40.2% (active)
6,O=C(Nc1cccc2cccnc12)C(F)(F)F,5.04% (inactive)
7,CCOC(=O)c1ccc(NC(=O)Cn2c(=O)n(-c3ccc(C)cc3)c(=O)c3c2cnn3C)cc1,-7.04% (inactive)
8,COc1cccc(C(=O)NCCS(=O)(=O)NCC2CCCO2)c1 (stereo not drawn),28.7% (inactive)
9,COc1ccc(N2CCN(S(=O)(=O)CCNC(=O)C(c3ccccc3)c3ccccc3)CC2)cc1,-1.95% (inactive)
10,Cc1ccc(NC(=O)CSc2nc3c(c(=O)[nH]2)CN(Cc2ccc4c(c2)OCO4)CC3)cc1C,11.3% (inactive)
11,COc1cccc2c1cc1c(=O)n(CC(=O)N3CCN(c4ccccc4)CC3)nc(C)n12,-3.55% (inactive)
12,O=C(C1CCC1)N1CCN(c2ccccc2)CC1,6.47% (inactive)
13,Cc1ccccc1C(=O)Nc1nnc(S(=O)(=O)N(C)c2ccc(Cl)cc2)s1,-3.48% (inactive)
14,CCCN1C(=O)C(O)(CC(=O)c2ccc(CC)cc2)c2cc(Br)ccc21 (stereo not drawn),-2.04% (inactive)
15,O=C(C1CC1)N1CCc2cc(Br)cc(S(=O)(=O)N3CCN(c4ccccc4F)CC3)c21,-2.36% (inactive)
16,CCC(=O)c1ccc(OCC(=O)Nc2ccc(N3CCCCC3)cc2)cc1,16.6% (inactive)
17,COc1ccc(Br)cc1C1CC(=O)Nc2c1c(C)nn2-c1nc(C)cc(C)n1 (stereo not drawn),5.29% (inactive)
18,CCn1c2ccccc2c2nnc(N3CCN(c4cc(C)ccc4C)CC3)nc21,-7.14% (inactive)
19,Cc1cccc(C)c1NC(=O)c1ccc(CN2CCc3ccccc3C2)cc1,-14.8% (inactive)
20,CCOc1ccccc1N(CC)C(=O)c1cc2ccc3cccnc3c2[nH]1,15.7% (inactive)
21,O=S(=O)(c1ccccc1)c1nc(-c2ccccc2)oc1NCCCN1CCOCC1,-15% (inactive)

row,Compound,"activity change, negative = inhibition"
1,C/C(=C/c1ccccc1)C(=O)N1CCN(c2ccccc2)CC1,-2.86% (inactive)
2,Cc1ccc(NC(=S)NCCc2ccc(Cl)cc2)c(C)c1,22.5% (inactive)
3,CC1=C(C(=O)OCc2ccc(C)cc2)C(c2c(Cl)cccc2Cl)CC(=O)N1 (stereo not drawn),4.89% (inactive)
4,CN(C)CCCN(C(=O)c1ccc(S(=O)(=O)N2CCCc3ccccc32)cc1)c1nc2ccc(F)cc2s1,-31.4% (active)
5,CCOC(=O)c1cc2c(=O)n3ccccc3nc2n(Cc2ccco2)c1=NC(=O)c1ccc(F)cc1,-29.5% (inactive)
6,O=C(CN1C(=O)CCn2nc(-c3ccccc3)cc21)NCc1ccccc1,-7.67% (inactive)
7,O=S(=O)(Nc1ccccc1)c1ccc(NS(=O)(=O)c2cccs2)cc1,-3.97% (inactive)
8,CCOc1cc(NC(=S)NCCCOC)c(OCC)cc1NC(=O)c1ccco1,-35.1% (active)
9,Cc1ccc(Cc2nc3ccccc3nc2SCC(=O)Nc2cccc(C(F)(F)F)c2)cc1,-11.6% (inactive)
10,CC1=NNC(=O)C1CCC(=O)N/N=C\c1ccc(Cl)c(Cl)c1 (stereo not drawn),6.69% (inactive)
11,CCOc1ccc(CCNC(=O)c2ccc3c(c2)sc2nc(-c4ccc(F)cc4)cn23)cc1OCC,0.197% (inactive)
12,Cc1cccc(Cn2c(SCc3ccc(C(=O)N4CCC(C)CC4)cc3)nc3ccncc32)c1,-18.5% (inactive)
13,COc1ccc([C@H]2CC(=O)C=C(/C=C/c3ccccc3)C2)cc1,3.37% (inactive)
14,CN(C)c1ccc(-n2cccc2/C=C2/SC(=Nc3ccc(F)cc3)NC2=O)cc1,-42.9% (active)
15,CCCc1cc(C(=O)Nc2ccc(C(=O)OC)cc2)cs1,-31.2% (active)
16,COC(=O)c1c(C)[nH]c(C(=O)NCCc2ccc(S(N)(=O)=O)cc2)c1C,2.29% (inactive)
17,CC(C)C(=O)Nc1nc2c(s1)CC(C(C)(C)C)CC2 (stereo not drawn),7.11% (inactive)
18,CCc1cccc(C)c1NS(=O)(=O)c1ccc(-c2cc(C)no2)s1,24.4% (inactive)
19,Cc1nn2c(=O)cc(COC(=O)CNC(=O)c3ccc(F)cc3)nc2s1,-1.13% (inactive)
20,Cc1ccccc1CN1C(=O)c2ccccc2Sc2ccc(C(=O)NCCCN3CCOCC3)cc21,-9.56% (inactive) and -12% (inactive)
21,COc1ccc(NC(=O)NC(C)c2c(-n3cccc3)sc(C)c2C)cc1OC (stereo not drawn),-6.54% (inactive)

row,Compound,"activity change, negative = inhibition"
1,CC(=O)c1sc(NC(=O)C2=NN(c3ccccc3)C(=O)CC2)nc1C,2.3% (inactive)
2,Cc1ccc(Cl)cc1NC(=O)C(C)n1nnc2sc(-c3ccccc3)cc2c1=O (stereo not drawn),-1.65% (inactive)
3,Fc1ccc(CNc2nc3ccccc3n3nnnc23)cc1,-50.2% (active)
4,CC(=O)c1cc(C#N)c(N2CCCCC2)nc1C,-36.9% (active)
5,COc1ccc(S(=O)(=O)n2cnc3ccccc32)c(C)c1,-34% (active)
6,CCOc1ccccc1C(=O)NC1(C(F)(F)F)NC(=O)N(CCc2ccc(OC)c(OC)c2)C1=O (stereo not drawn),12% (inactive)
7,CC(C)CC(=O)N=C1SC2CS(=O)(=O)CC2N1CCc1ccccc1 (stereo not drawn),4.43% (inactive)
8,CCCn1c(=N)n(CC(O)COc2ccccc2OC)c2ccccc21 (stereo not drawn),-15% (inactive)
9,Cc1cccc(N2CCN(C(=O)c3ccc4c(c3)CCN4S(=O)(=O)c3ccccc3)CC2)c1C,-15.6% (inactive)
10,Cc1ccccc1C(=O)NCc1nc(-c2ccc(Cl)cc2)no1,-7.49% (inactive)
11,COc1ccc(N2CCN(Cc3nc4c(c(=O)[nH]c(=O)n4C)n3Cc3ccc(Cl)cc3)CC2)cc1,-1.05% (inactive)
12,O=C1CCc2cc(S(=O)(=O)Nc3ccc(C(F)(F)F)cc3)cc3c2N1CC3,-8.34% (inactive)
13,CCC(=O)N(CCc1ccccc1)Cc1cc2cc(C)ccc2[nH]c1=O,13.5% (inactive)
14,N#Cc1ccc(-c2cccs2)nc1SCc1ccc(Br)cc1,-3.69% (inactive)
15,O=C(Cn1c(-c2ccc(Cl)cc2)noc1=O)N1CCN(c2ccccc2F)CC1,-13.7% (inactive)
16,C=CCOc1ccc(Cl)cc1CNCCCN1CCOCC1,-32.4% (active)
17,COc1ccccc1CNC(=O)c1ccc(CS(=O)c2ccccc2Cl)o1 (stereo not drawn),-4.03% (inactive)
18,CCOc1ccc(Nc2ncnc3scc(-c4ccc(OC)cc4)c23)cc1,13.2% (inactive)
19,O=C(Cn1ncc2c3ccccc3n(Cc3ccccc3)c2c1=O)NC1CCCCCC1,-8.69% (inactive)
20,CCCCC(CCC(=O)Nc1ccc(C(=O)OCC)cc1)C(=O)O (stereo not drawn),-5.38% (inactive)
21,S=C(NCC1COc2ccccc2O1)Nc1ccc(Br)cc1 (stereo not drawn),-47.7% (active)

row,Compound,"activity change, negative = inhibition"
1,O=C(CSc1ncn[nH]1)Nc1ccnc2ccccc12,-18.5% (inactive)
2,CCC(=O)N1CCc2cc(S(=O)(=O)NC(Cc3ccccc3)C(=O)NCc3ccccc3)ccc21 (stereo not drawn),-62% (active)
3,COc1cc(OC)c(-n2c(C)cc(C=O)c2C)cc1Cl,14.6% (inactive)
4,CCOc1ccc(CCNC(=O)CN(c2ccc(C)cc2)S(=O)(=O)N(C)C)cc1OCC,6.83% (inactive)
5,Cc1cccc(CSc2nc3c(c(=O)n2C)SCC3)c1,-31.4% (active)
6,CC(C)c1ccc(N2CCN(C(=O)c3ccccc3NC(=O)/C=C(\C(=O)O)c3ccccc3)CC2)cc1,-3.41% (inactive)
7,COc1cccc(Cn2c(SCc3ccc(C(=O)N4CCC(C)CC4)cc3)nc3ccncc32)c1,-10.8% (inactive)
8,COc1ccc(CNC(=O)CC2Oc3ccc(C)cc3NC2=O)cc1 (stereo not drawn),14% (inactive)
9,COc1ccc(C(=O)NCC(c2ccc(N(C)C)cc2)N2CCc3ccccc32)c(OC)c1 (stereo not drawn),-5.15% (inactive)
10,Cc1cccc(OCC(=O)NCC(=O)N/N=C/c2ccc(N(C)C)cc2)c1,-31.7% (active)
11,COc1ccc(CNC(=O)c2ccc3c(O)c(S(=O)(=O)c4ccccc4)c(=O)[nH]c3c2)cc1,5.97% (inactive)
12,CCc1nnc2c3ccccc3nc(N3CCN(c4ccc(C)cc4C)CC3)n12,-4.28% (inactive)
13,CCN(CC(=O)NCc1ccco1)S(=O)(=O)c1ccc(F)cc1,-0.842% (inactive)
14,O=C(CSc1ncc(S(=O)(=O)c2ccc(Br)cc2)c(=O)[nH]1)Nc1ccc2c(c1)OCCO2,8% (inactive)
15,O=C(NCc1ccccc1)C1CCN(S(=O)(=O)c2ccc3[nH]c(=O)ccc3c2)CC1,16.6% (inactive)
16,O=C(CSCc1cnn(-c2ccccc2)c1-n1cccc1)NCc1ccc(Cl)cc1,5.55% (inactive)
17,CN1CCC(OC(=O)COc2ccc(Cl)cc2Cl)CC1,-9.08% (inactive)
18,CC(Sc1nnc(-c2cccs2)n1C1CC1)C(=O)NCC1CCCO1 (stereo not drawn),-30.6% (active)
19,CCOc1cc(/C=N/O)ccc1OCc1ccccc1F,0.806% (inactive)
20,CCOC(=O)c1ccc(NC(=O)CCS(=O)(=O)c2ccc3c(c2)oc(=O)n3C)cc1,-34.1% (active)
